# HepG2 viability = qHTS for Inhibitors of TGF-b: Cytotox Counterscreen; AID 588856, 2011; HepG2 CAGA-GFP viability, ATP luminescence, 18 h; actives 0.76% (n = 410,000); Potency, µM (titrated, usually from 46.1 µM), inactives show at the top dose activity change, negative = cytotoxicity, actives largely listed as cytotoxic
#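 CellTiter-Glo luminescence gave cytotoxicity after 18 hours at 37 degrees C. The cells were HepG2 CAGA-GFP in 1% FBS DMEM, stimulated with 500 pg/mL TGF-beta after compound addition. %Activity was normalised to no-cell wells (complete cell-killing) and DMSO (no toxicity), and curves were fitted and classified.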
# TGFb inhibitor = qHTS for Inhibitors of TGF-b; HepG2 CAGA-GFP TGF-b/SMAD3 reporter, GFP fluorescence, 18 h; TGF-beta stimulated, 500 pg/mL final; Potency, µM (titrated, usually from 46.1 µM), inactives show at the top dose activity, negative = inhibition, hits mostly inhibitors; actives 1.2% (n = 410,000); AID 588855, 2011; also: % is scaled to controls: 0 for no effect and ±100 for the full control effect; nearly all actives have a fitted effect of over 65% in size
#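 GFP signal (ex488/em500-530) from TGF-beta-stimulated HEPG2 CAGA-GFP cells, 500 pg/mL final, 18 h at 37 degrees C in DMEM plus 1% FBS, normalized to unstimulated and DMSO-stimulated controls.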
# TDP1 cell noCPT = qHTS for Inhibitors of human tyrosyl-DNA phosphodiesterase 1 (TDP1): qHTS in cells in absence of CPT; DT40 Tdp1-/- hTDP1 cells, no CPT, ATP luminescence, 48 h; actives 15% (n = 420,000); Potency, µM (highest dose often 46.2 µM), without a hit: top-dose activity change, negative = growth inhibition, usual class: inhibitors; AID 686978, 2013; also: % is scaled to controls: 0 for no effect and ±100 for the full control effect; nearly all actives have a fitted effect of over 55% in size
#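 Compound effects on proliferation are scored in DT40 Tdp1-/-;hTDP1 cells in the absence of CPT. ATP levels (CellTiter-Glo luminescence) are recorded after a ≥48 hr, 37 °C incubation.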
# ATXN viability = Viability Counterscreen for Primary qHTS for Inhibitors of ATXN expression; Potency, µM (doses to about 56.7 µM), usual class: cytotoxic; actives 0.49% (n = 400,000); S2 cells (HEK-293 line with an ATXN2-luciferase reporter) viability, CellTiter-Fluor protease fluorescence, 24 h; also: nearly all actives have a fitted effect of over 40% in size
# ATXN2 expr inh = Primary qHTS for Inhibitors of ATXN expression. HEK-293 ATXN2-luciferase reporter, luminescence, 24 h. Potency, µM (titrated, usually from 57 µM), inactives show at the top dose activity change, negative = inhibition, actives largely listed as inhibitors. actives 0.72% (n = 360,000); also: % is scaled to controls: 0 for no effect and ±100 for the full control effect; nearly all actives have a fitted effect of over 55% in size
#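 qHTS (up to 57 uM final) was run with 24 h compound exposure of reporter cells at 37 °C. Each well was multiplexed: SteadyGlo luminescence measured ATXN2-luciferase expression after a fluorogenic Gly-Phe-AFC viability readout (25 uM final).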
# TDP1 cell CPT = qHTS for Inhibitors of human tyrosyl-DNA phosphodiesterase 1 (TDP1): qHTS in cells in presence of CPT; chicken DT40 Tdp1-/-;hTDP1 cells + 20 nM CPT, ATP luminescence, 48 h; Potency, µM (doses to about 46.2 µM), without a hit: at the top dose activity change, negative = growth inhibition, usual class: inhibitors; actives 12% (n = 420,000); AID 686979, 2013; also: % is scaled to controls: 0 for no effect and ±100 for the full control effect; nearly all actives have a fitted effect of over 55% in size
#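 Chicken DT40 Tdp1-/- cells complemented with human TDP1, 400 cells/well, exposed to compounds plus 20 nM camptothecin for at least 48 h at 37 C; viability read as ATP content by CellTiter-Glo luminescence.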
# Active calls of the source: *; i = inactive; u = inconclusive; x = no result given. A selection: hits, their analogues and other compounds. The true share with any hit is near 17%. Calls follow the shape of the dose curve; as a rule, active = well fitted curve in the direction sought with a large enough effect; inconclusive = small, poorly fitted or top-dose-only effect, or another doubt; inactive = no such curve, though single readings can be large; an effect the other way counts as inactive or inconclusive. Potency is read from the fitted curve at half-maximal effect.
SMILES,HepG2 viability,TGFb inhibitor,TDP1 cell noCPT,ATXN viability,ATXN2 expr inh,TDP1 cell CPT
CC(c1ccccc1)c1nnc(NC(=O)c2ccc3c(c2)OCO3)s1 (centres undefined),-29.4%,-9.8%,18.4µM*,i,x,u
CCCCn1c(SCC(=O)Nc2cc(C(F)(F)F)cc(C(F)(F)F)c2)nnc1C(CC)N(C)C (centres undefined),-10.1%,65.6%,20.6µM*,i,u,23.1µM*
COc1ccc(N2CCN(C(=O)C(=O)c3cn(CC(=O)N4CCCC4)c4ccccc34)CC2)cc1,-3.0%,-5.7%,u,u,x,20.6µM*
Cc1ccc(S(=O)(=O)c2ccc(C)cc2)cc1,-16.1%,0.6%,-12.2%,i,-6.3%,0.6%
CC(=O)Nc1cccc(-c2ccnc3c2CC(C(=O)NCc2ccc(F)c(F)c2)O3)c1 (centres undefined),-3.5%,-9.1%,3.26µM*,i,-6.5%,3.26µM*
CSc1ccc(CN2CCC2(C)C(=O)Nc2ccc3c(c2)OCO3)cc1 (centres undefined),-13.6%,12.0%,u,i,11.6%,29.1µM*
Cc1ccc(S(=O)(=O)N2CC(O)C[C@H]2C(=O)OCC(=O)N2CCN(c3ccc(F)cc3)CC2)cc1C (some centres undefined),-12.9%,-28.4%,4.11µM*,i,-18.6%,10.3µM*
CCc1nc(SCc2ccccc2C)n[nH]1,-4.7%,3.9%,u,i,x,-4.8%
O=C(OCCc1ccccc1)c1cc(O)c(O)c(O)c1,-28.6%,-27.8%,23.1µM*,i,25.8%,18.4µM*
O=C(C1CCC1)N1CCN(S(=O)(=O)c2ccc(F)cc2)CC1,-45.5%,-23.6%,-24.6%,i,0.8%,-27.3%
CCOc1ccc(CCNC(=O)c2ccc3c(=O)[nH]c4c(C(=O)NC(C)C)sc(=S)n4c3c2)cc1,8.9%,-3.4%,13µM*,i,x,23.1µM*
O=C(NC1CC1)c1[nH]c(C(F)(F)F)nc1-c1ccccc1,-2.7%,-4.5%,-1.0%,i,0.2%,-9.3%
CCCC[n+]1c2ccccc2cc2ccccc21,-23.0%,u,2.06µM*,x,x,2.31µM*
O=C(N/N=C/c1cc([N+](=O)[O-])ccc1O)c1c[nH]c2ccccc12,-31.4%,u,u,i,14.1µM*,u
O=C(C1=C[C@H](C2CCCCC2)C[C@H](OCCCCO)O1)N1CCN(Cc2ccc3c(c2)OCO3)CC1,-29.2%,-28.2%,18.4µM*,i,0.0%,11.6µM*
COc1ccc(NC(=O)COc2ccc(S(=O)(=O)NC3CCCCC3)cc2)c(OC)c1,-17.8%,-33.6%,16.4µM*,u,4.2%,14.6µM*
Cc1ccccc1-c1cc2nc(NCc3ccccc3F)n(C)c(=O)c2s1,-40.6%,u,6.51µM*,i,-11.0%,7.31µM*
C/C(=N\NC(=O)c1cc(-c2cccs2)nc2ccccc12)c1ccccn1,-13.6%,u,0.731µM*,i,2.82µM*,0.651µM*
Cc1cc(C(=O)NCc2cccs2)c(C)o1,-4.6%,-17.2%,18.4µM*,i,-4.9%,25.9µM*
O=C(CN1c2ccccc2Sc2ccccc21)N/N=C/c1ccc([N+](=O)[O-])cc1,0.0%,0.0%,20.6µM*,u,-3.4%,u
CC(C)(C)n1ncc2c(=O)n(Cc3ccc(F)c(C(F)(F)F)c3)cnc21,-12.3%,u,x,x,x,x
CCCN(CCC)C(=O)CC(c1ccccc1)C1CCOC(C)(C)C1 (centres undefined),-21.1%,-11.3%,23.1µM*,i,x,u
Oc1ccc(Nc2nc(-c3ccccc3O)nc3ccccc23)cc1,-38.8%,u,u,u,x,u
Clc1cccc(-c2nc3ccc(Br)cn3c2Cc2ccccc2)c1,-4.6%,u,u,u,29.8%,u
